How the values were obtained:
Experiment in all cases: DAPPL (digital affinity profiling via proximity ligation, sequencing); 10 mM Tris-HCl pH 7.5, 50 mM NaCl, 1 mM DTT, 4% glycerol, room temperature, 30 min; GST-TFs on glutathione beads, 16-mer random dsDNA library, 0.1% formaldehyde crosslink after washing; high values mean tight binding
FLI1 = target: T1, FLI1 (Homo sapiens, UniProt Q01543 1-452); details: protein: recombinant; tags: N-terminal GST; dsDNA, one strand shown
T1 sequence: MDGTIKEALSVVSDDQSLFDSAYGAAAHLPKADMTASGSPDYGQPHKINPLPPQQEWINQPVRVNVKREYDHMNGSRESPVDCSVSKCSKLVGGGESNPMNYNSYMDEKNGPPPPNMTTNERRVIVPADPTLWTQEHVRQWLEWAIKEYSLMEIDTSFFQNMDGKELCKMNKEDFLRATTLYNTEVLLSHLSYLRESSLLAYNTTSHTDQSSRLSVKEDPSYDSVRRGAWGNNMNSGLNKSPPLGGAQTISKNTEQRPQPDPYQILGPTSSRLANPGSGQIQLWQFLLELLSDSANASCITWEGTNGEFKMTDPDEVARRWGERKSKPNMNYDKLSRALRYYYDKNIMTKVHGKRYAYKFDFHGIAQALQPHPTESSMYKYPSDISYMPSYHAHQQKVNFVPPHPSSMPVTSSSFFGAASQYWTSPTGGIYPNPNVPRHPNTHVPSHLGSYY
Method in brief: (§1)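 Human transcription factors fused to GST were expressed in yeast, captured on glutathione beads, given DNA barcodes and pooled with a GST-only negative control. Pools were incubated with 200 nmole of a 16-mer random double-stranded DNA library in Tris/NaCl/DTT/glycerol buffer at room temperature for 30 min. They were then washed, crosslinked with 0.1% formaldehyde, proximity-ligated (BsaI/T4 ligase, 1 h, 37 °C), PCR-amplified and sequenced on an Illumina NextSeq500. Binding signal is each 6-mer's read frequency for a factor divided by its frequency for the GST control.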

ELK1 = target: T2, ELK1 (Homo sapiens, UniProt P19419 1-428); details: protein: recombinant; tags: N-terminal GST; dsDNA, one strand shown
T2 sequence: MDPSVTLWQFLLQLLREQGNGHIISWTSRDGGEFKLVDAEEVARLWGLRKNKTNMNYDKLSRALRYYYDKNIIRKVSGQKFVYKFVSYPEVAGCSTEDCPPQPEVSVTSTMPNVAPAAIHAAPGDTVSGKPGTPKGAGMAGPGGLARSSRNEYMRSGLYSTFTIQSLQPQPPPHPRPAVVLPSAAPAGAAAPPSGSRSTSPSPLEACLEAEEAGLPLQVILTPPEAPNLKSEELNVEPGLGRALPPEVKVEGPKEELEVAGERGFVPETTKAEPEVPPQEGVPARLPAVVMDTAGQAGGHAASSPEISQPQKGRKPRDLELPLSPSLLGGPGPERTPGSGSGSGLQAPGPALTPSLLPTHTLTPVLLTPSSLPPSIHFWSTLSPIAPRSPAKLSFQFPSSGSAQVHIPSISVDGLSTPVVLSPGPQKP
Method in brief: as §1

GABPA = target: T3, GABPA (Homo sapiens, UniProt Q06546 1-454); details: protein: recombinant; tags: N-terminal GST; dsDNA, one strand shown
T3 sequence: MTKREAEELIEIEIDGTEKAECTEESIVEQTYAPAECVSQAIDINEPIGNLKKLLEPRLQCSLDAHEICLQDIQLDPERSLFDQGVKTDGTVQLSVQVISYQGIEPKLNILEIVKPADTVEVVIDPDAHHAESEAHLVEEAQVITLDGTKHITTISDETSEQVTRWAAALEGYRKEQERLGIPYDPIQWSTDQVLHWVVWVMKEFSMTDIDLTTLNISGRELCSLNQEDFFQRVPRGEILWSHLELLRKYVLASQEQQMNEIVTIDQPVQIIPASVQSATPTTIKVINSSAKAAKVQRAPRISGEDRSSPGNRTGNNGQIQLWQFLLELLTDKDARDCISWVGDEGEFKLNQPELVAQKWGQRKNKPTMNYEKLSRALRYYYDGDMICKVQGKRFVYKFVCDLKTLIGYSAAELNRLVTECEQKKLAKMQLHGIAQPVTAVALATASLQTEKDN
Method in brief: as §1

ERG = target: T4, ERG (Homo sapiens, UniProt P11308 1-479); details: protein: recombinant; tags: N-terminal GST; dsDNA, one strand shown
T4 sequence: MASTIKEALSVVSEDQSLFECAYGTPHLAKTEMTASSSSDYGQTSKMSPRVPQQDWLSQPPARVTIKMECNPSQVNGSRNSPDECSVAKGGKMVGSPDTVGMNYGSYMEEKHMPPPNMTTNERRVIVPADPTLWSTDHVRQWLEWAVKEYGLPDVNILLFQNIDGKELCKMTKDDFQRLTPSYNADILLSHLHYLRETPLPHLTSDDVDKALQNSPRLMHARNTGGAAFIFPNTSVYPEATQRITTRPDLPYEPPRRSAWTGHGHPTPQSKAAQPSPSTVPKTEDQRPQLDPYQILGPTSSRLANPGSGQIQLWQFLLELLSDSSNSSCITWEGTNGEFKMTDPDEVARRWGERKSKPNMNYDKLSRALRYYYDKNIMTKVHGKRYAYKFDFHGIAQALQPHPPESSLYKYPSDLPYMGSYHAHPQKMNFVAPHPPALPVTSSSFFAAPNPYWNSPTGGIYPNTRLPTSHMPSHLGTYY
Method in brief: as §1

ELF1 = ELF1 (Homo sapiens, UniProt P32519 1-619); details: protein: recombinant; tags: N-terminal GST; dsDNA, one strand shown
Method in brief: as §1

EHF = target: T5, EHF (Homo sapiens, UniProt Q9NZC4 1-300); details: protein: recombinant; tags: N-terminal GST; dsDNA, one strand shown
T5 sequence: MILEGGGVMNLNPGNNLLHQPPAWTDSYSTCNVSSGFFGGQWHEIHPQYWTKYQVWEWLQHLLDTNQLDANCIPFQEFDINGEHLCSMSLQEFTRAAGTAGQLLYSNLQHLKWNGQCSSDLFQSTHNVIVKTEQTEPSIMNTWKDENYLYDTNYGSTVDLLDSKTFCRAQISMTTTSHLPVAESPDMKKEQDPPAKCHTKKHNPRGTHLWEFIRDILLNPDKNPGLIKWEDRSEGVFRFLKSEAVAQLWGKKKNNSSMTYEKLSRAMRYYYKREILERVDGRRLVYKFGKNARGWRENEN
Method in brief: as §1

SPI1 = SPI1 (Homo sapiens, UniProt P17947 1-270); details: protein: recombinant; tags: N-terminal GST; dsDNA, one strand shown
Method in brief: as §1

SPIB = SPIB (Homo sapiens, UniProt Q01892 1-262); details: protein: recombinant; tags: N-terminal GST; dsDNA, one strand shown
Method in brief: as §1

ELK3 = target: T6, ELK3 (Homo sapiens, UniProt P41970 1-407); details: protein: recombinant; tags: N-terminal GST; dsDNA, one strand shown
T6 sequence: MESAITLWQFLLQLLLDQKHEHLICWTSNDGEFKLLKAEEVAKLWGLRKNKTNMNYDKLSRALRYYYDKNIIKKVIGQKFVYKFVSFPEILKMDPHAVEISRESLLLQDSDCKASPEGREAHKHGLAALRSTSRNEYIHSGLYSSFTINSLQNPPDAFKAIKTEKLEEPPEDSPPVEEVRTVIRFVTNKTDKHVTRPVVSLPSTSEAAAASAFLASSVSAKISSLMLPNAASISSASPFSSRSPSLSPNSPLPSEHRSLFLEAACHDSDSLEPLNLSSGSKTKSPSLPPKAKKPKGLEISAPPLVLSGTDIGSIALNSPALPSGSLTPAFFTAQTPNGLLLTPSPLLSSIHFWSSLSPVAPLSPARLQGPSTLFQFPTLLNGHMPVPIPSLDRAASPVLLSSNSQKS
Method in brief: as §1

FEV = target: T7, FEV (Homo sapiens, UniProt Q99581 1-238); details: protein: recombinant; tags: N-terminal GST; dsDNA, one strand shown
T7 sequence: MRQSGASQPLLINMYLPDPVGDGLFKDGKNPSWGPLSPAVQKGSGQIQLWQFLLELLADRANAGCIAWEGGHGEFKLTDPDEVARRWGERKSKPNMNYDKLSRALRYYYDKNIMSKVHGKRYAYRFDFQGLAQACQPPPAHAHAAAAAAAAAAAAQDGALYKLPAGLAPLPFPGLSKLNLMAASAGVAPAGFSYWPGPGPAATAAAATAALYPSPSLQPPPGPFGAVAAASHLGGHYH
Method in brief: as §1

ETV5 = ETV5 (Homo sapiens, UniProt P41161 1-510); details: protein: recombinant; tags: N-terminal GST; dsDNA, one strand shown
Method in brief: as §1

HSF1 = HSF1 (Homo sapiens, UniProt Q00613 1-529); details: protein: recombinant; tags: N-terminal GST; chain copies: 3; dsDNA, one strand shown
Method in brief: as §1

SPIC = target: T8, SPIC (Homo sapiens, UniProt Q8N5J4 1-248); details: protein: recombinant; tags: N-terminal GST; dsDNA, one strand shown
T8 sequence: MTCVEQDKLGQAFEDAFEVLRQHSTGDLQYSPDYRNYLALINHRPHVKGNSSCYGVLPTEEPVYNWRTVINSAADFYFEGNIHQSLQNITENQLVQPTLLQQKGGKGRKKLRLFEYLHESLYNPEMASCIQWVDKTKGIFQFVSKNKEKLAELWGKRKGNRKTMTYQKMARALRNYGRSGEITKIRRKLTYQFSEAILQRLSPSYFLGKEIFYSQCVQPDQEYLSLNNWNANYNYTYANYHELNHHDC
Method in brief: as §1

ELF4 = ELF4 (Homo sapiens, UniProt Q99607 1-663); details: protein: recombinant; tags: N-terminal GST; dsDNA, one strand shown
Method in brief: as §1

ELK4 = target: T9, ELK4 (Homo sapiens, UniProt P28324-2 1-405); details: protein: recombinant; tags: N-terminal GST; dsDNA, one strand shown
T9 sequence: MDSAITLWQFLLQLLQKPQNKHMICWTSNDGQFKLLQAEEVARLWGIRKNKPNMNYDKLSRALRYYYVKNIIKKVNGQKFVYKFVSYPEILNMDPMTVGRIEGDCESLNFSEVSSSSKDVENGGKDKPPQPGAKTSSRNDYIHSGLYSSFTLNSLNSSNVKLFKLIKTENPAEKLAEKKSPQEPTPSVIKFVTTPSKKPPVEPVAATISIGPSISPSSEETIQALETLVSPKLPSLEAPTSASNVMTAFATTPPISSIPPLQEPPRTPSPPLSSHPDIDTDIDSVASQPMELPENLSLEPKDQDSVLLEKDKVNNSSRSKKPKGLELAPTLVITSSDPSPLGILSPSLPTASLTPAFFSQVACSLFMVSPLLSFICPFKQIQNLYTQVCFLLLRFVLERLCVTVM
Method in brief: as §1

ETV2 = target: T10, ETV2 (Homo sapiens, UniProt O00321 1-342); details: protein: recombinant; tags: N-terminal GST; dsDNA, one strand shown
T10 sequence: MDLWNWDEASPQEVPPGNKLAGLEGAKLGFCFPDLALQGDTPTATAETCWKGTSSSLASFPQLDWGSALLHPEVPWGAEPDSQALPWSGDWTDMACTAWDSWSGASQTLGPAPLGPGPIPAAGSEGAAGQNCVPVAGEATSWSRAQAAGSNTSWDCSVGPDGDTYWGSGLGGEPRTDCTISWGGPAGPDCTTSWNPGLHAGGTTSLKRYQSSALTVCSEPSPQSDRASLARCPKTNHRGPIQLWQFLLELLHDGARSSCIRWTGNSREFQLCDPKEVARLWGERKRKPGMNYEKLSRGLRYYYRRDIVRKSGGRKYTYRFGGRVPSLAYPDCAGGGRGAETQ
Method in brief: as §1

ELF3 = target: T11, ELF3 (Homo sapiens, UniProt P78545 1-371); details: protein: recombinant; tags: N-terminal GST; dsDNA, one strand shown
T11 sequence: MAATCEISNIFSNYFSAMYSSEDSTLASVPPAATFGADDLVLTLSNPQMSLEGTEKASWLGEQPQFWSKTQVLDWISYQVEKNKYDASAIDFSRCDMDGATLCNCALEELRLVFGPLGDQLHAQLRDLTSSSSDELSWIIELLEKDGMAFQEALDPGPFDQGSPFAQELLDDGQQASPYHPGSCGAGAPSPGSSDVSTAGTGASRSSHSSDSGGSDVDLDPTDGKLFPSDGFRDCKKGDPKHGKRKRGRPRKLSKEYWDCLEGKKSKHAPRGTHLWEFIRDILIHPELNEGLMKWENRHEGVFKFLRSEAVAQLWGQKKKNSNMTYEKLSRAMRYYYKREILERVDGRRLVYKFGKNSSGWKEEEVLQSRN
Method in brief: as §1

CRX = CRX (Homo sapiens, UniProt O43186 1-299); details: protein: recombinant; tags: N-terminal GST; dsDNA, one strand shown
Method in brief: as §1

ETV1 = ETV1 (Homo sapiens, UniProt P50549 1-477); details: protein: recombinant; tags: N-terminal GST; dsDNA, one strand shown
Method in brief: as §1

Chain of ELF1 (P32519 whole entry): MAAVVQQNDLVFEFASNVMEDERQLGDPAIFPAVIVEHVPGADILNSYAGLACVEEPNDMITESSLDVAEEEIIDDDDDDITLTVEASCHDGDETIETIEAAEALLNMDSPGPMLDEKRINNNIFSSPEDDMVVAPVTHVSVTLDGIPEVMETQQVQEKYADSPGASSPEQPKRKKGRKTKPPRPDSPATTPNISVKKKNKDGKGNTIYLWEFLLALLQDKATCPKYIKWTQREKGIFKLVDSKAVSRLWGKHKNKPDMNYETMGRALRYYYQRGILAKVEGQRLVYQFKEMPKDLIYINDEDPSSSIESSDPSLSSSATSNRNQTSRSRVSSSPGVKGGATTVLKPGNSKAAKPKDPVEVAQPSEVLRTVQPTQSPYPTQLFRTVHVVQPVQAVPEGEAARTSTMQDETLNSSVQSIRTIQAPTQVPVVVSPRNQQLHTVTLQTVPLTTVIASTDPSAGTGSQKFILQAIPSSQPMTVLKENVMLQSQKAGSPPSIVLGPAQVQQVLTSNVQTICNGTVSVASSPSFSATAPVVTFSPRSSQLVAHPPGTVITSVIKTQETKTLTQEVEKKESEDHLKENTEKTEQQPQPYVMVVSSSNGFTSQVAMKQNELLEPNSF
Chain of HSF1 (Q00613 whole entry): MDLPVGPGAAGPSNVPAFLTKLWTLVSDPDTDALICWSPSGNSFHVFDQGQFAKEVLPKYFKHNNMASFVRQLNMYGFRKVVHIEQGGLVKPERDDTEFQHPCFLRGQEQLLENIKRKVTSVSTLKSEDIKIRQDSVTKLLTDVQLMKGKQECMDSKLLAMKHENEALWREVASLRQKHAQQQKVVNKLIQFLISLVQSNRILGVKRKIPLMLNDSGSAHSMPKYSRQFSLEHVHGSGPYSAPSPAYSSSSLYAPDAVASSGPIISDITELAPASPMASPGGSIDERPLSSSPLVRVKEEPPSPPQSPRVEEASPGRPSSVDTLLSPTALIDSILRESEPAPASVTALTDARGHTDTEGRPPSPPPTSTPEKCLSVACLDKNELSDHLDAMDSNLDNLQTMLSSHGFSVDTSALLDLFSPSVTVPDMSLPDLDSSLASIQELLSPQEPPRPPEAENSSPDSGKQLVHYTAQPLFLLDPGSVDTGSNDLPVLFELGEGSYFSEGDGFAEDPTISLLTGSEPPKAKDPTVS
Chain of SPIB (Q01892 whole entry): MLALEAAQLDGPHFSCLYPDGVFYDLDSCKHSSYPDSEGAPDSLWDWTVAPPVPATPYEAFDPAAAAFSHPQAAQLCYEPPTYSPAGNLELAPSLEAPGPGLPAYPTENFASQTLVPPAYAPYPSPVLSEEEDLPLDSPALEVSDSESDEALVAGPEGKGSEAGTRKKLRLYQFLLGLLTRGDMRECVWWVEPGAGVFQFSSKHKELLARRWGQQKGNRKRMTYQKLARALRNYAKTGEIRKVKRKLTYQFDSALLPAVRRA
Chain of ELF4 (Q99607 whole entry): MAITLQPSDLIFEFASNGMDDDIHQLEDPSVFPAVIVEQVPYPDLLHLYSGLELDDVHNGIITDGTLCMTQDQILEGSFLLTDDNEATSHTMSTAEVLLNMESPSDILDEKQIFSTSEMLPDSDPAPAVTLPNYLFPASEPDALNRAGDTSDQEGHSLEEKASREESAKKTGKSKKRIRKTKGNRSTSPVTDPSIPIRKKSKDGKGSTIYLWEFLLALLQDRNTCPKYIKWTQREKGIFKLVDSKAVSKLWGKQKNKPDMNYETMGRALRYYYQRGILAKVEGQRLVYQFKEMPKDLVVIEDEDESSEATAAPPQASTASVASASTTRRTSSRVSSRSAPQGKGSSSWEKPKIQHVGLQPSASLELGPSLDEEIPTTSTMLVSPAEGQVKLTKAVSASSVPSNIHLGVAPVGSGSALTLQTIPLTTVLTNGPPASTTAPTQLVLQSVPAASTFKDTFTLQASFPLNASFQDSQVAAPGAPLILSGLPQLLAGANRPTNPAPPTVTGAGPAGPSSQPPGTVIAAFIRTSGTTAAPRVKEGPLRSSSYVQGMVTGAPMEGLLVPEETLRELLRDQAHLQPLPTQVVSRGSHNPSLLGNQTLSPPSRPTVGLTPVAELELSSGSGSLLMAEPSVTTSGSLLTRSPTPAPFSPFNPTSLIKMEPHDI
Chain of ETV5 (P41161 whole entry): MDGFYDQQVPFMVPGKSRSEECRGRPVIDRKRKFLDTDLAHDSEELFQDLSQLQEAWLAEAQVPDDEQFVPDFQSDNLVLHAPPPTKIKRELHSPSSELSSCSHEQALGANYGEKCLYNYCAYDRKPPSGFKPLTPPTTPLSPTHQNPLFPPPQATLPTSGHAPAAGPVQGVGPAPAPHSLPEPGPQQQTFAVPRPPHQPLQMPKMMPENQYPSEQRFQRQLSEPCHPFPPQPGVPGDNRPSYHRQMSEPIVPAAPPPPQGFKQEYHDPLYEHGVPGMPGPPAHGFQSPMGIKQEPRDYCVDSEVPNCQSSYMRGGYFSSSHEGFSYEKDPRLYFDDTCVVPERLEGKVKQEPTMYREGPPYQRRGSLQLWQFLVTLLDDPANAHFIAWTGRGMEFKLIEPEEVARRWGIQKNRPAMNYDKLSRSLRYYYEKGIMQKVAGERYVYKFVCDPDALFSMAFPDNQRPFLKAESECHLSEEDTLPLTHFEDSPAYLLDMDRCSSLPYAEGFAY
Chain of ETV1 (P50549 whole entry): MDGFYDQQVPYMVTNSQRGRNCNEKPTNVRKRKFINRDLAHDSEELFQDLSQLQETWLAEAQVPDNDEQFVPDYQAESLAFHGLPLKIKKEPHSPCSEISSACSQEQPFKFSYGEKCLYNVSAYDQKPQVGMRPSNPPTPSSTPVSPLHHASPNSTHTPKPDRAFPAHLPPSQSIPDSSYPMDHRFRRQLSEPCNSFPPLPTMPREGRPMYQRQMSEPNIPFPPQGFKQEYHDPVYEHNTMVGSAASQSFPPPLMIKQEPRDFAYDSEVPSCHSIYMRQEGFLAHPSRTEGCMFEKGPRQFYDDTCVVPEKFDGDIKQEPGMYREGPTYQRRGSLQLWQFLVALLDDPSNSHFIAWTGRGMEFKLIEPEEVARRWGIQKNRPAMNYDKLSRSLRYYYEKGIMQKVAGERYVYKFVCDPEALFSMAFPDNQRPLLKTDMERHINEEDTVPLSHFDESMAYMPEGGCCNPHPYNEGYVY
Chain of CRX (O43186 whole entry): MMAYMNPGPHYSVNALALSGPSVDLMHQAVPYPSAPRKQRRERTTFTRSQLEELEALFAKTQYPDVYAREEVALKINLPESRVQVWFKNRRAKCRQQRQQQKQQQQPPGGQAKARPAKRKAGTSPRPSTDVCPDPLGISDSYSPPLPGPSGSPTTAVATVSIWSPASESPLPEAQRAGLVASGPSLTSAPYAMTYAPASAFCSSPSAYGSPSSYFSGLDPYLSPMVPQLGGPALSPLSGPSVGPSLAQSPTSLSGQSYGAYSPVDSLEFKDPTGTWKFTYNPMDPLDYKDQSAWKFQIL

Question: Which binding signal (FLI1) does the source give for AGCTAC here?
Answer: 1.13 fold enrichment (6-mer frequency, TF over GST control)

Question: What about the binding signal (ELK1) of the same sequence?
Answer: 1.11 fold enrichment (6-mer frequency, TF over GST control)

Question: And the binding signal (GABPA)?
Answer: 1.16 fold enrichment (6-mer frequency, TF over GST control)

Question: And the binding signal (ERG)?
Answer: 1.13 fold enrichment (6-mer frequency, TF over GST control)

Question: What about the binding signal (ELF1) of the same sequence?
Answer: 1.15 fold enrichment (6-mer frequency, TF over GST control)

Question: And the binding signal (EHF)?
Answer: 1.22 fold enrichment (6-mer frequency, TF over GST control)

Question: What about the binding signal (SPI1) of the same sequence?
Answer: 1.17 fold enrichment (6-mer frequency, TF over GST control)

Question: What about the binding signal (SPIB) of the same sequence?
Answer: 1.19 fold enrichment (6-mer frequency, TF over GST control)

Question: What about the binding signal (ELK3) of the same sequence?
Answer: 1.18 fold enrichment (6-mer frequency, TF over GST control)

Question: And the binding signal (FEV)?
Answer: 1.23 fold enrichment (6-mer frequency, TF over GST control)

Question: And the binding signal (ETV5)?
Answer: 1.21 fold enrichment (6-mer frequency, TF over GST control)

Question: What about the binding signal (HSF1) of the same sequence?
Answer: 1.04 fold enrichment (6-mer frequency, TF over GST control)

Question: What about the binding signal (SPIC) of the same sequence?
Answer: 1.21 fold enrichment (6-mer frequency, TF over GST control)

Question: What about the binding signal (ELF4) of the same sequence?
Answer: 1.12 fold enrichment (6-mer frequency, TF over GST control)

Question: What about the binding signal (ELK4) of the same sequence?
Answer: 1.25 fold enrichment (6-mer frequency, TF over GST control)

Question: What about the binding signal (ETV2) of the same sequence?
Answer: 1.03 fold enrichment (6-mer frequency, TF over GST control)

Question: And the binding signal (ELF3)?
Answer: 1.34 fold enrichment (6-mer frequency, TF over GST control)

Question: And the binding signal (CRX)?
Answer: 1.04 fold enrichment (6-mer frequency, TF over GST control)

Question: What about the binding signal (ETV1) of the same sequence?
Answer: 1.21 fold enrichment (6-mer frequency, TF over GST control)
